# The panel holds about 83,000 compounds, 20% with a hit somewhere; the sample as a whole holds those more often.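 A percent growth of 40 corresponds to 60% growth inhibition; 0 means no net growth; -100 means all cells died. Active threshold: below 10.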 Values without a mark were called inactive. Calls of active or inactive are those of the source.
# Tested on: UACC-62 melanoma
# Test: NCI-60 one-dose screen, 48 h (100 = growth as untreated, 0 = no growth, -100 = all killed)
# Settings: 10 µM unless noted
# Procedure: Growth inhibition of the UACC-62 human tumor cell line is measured as a screen for anti-cancer activity. Cells are grown in 96 well plates and exposed to the test compound for 48 hours. Compounds are tested at a single concentration, which is 10^-5 M for most compounds. The reported endpoint is percent growth (GI% or GIPRCNT), where numbers from 0 - 100% represent growth inhibition, and numbers from -100% - 0 represent cell death. For example, a value of 40 represents 60% growth inhibition. A value of 0 means no net growth occurred over the course of the experiment. A value of -40 indicates 40% of cells at the beginning of the experiment died by the end of the experiment. A value of -100 means all cells are dead at the end of the experiment.
# NCI-60 Human Tumor Cell Lines Screen was performed using the standard one-dose NCI protocol, which is described in more detail at https://dtp.cancer.gov/discovery_development/nci-60/default.htm.
# Compounds with GIPRCNT values below 10 were considered active. Activity score was based on GIPRCNT using the following formula: […]
# Score is 0 for GIPRCNT values of 100 or above, 50 for GIPRCNT values of 0, and 100 for GIPRCNT values of -100.
row,SMILES,growth
1,COc1cc(/C=C2\CCC/C(=C\c3cc(CN4CCOCC4)c(O)c(OC)c3)C2=O)cc(CN2CCOCC2)c1O,40%
2,O=C(CCc1nnc2sc(Cc3ccccc3Cl)nn12)c1nc2ncccc2[nH]1,83.2%
3,O=C(NC1CCCCC1)C(c1cccs1)N(CCc1ccccc1)C(=O)c1ccco1 (stereo not given),90.3%
4,O=c1oc2ccc(I)cc2c(=O)n1-c1ccc(Br)cc1F,-14.7% (active)
5,COc1ccc(S(=O)(=O)N(Cc2ccc3c(n2)C=CC(C)(C)O3)C2CCC2)cc1OC,-14.7% (active)
6,CC1(O)COCCCCOc2c(CN)cccc2NC(=O)c2nc(cnc2N)-c2ccc(cc2)S(=O)(=O)C(C)(C)C1 (stereo not given),-90.8% (active)
7,Cc1ccc2c(n1)C(=O)C(Oc1ccc(Br)cc1)=CC2=O,95.9%
8,O=C(c1nc2ccccc2[nH]1)C1C(c2ccc(F)cc2)C2CC3CCCCC3N2[C@@]12C(=O)Nc1ccc(Cl)cc12 (stereo not given in full),55.1%
9,CCOC(=O)c1cnc2c(C)cccc2c1Nc1ccc(C(C)=O)cc1,12.3%
10,COc1ccc(Br)c(/C=C2\SC(=Nc3ccc(O)cc3)NC2=O)c1,89.5%
11,COc1ccc(-c2cn[nH]c2-c2ccc(OC)c(O)c2)cc1,66%
12,COc1cc(/C=C/C(=O)c2c(C)nc3ccccc3c2/C=C/c2ccccc2)cc(OC)c1OC,10.5%
13,CN1CCN(c2nc(Nc3ccc(O)cc3)nc3ccccc23)CC1,49.2%
14,COc1cc(C2C3=C(COC3=O)N(CCO)c3cc4c(cc32)CCC4)cc(OC)c1O (stereo not given),39.8%
15,CN1CCN(Cc2ccc(C(=O)Nc3cncc(C#Cc4cnc(N)c5ccccc45)c3)cc2C(F)(F)F)CC1,42.7%
16,CN(C)c1ccc(/C=C/c2ccnc3c(O)cccc23)cc1,-27.6% (active)
17,COc1ccc(C2=Nn3c(NN)nnc3SC2)cc1,104%
18,CS(=O)(=O)Nc1ccc(C(=O)NC(C(=O)NO)c2ccc(-c3cccc(F)c3)cc2)cc1 (stereo not given),79%
19,Fc1cccc(COc2ccc(Nc3ncnc4onc(-c5ccccc5)c34)cc2)c1,23.5%
20,O=C(O)CCC(=O)c1ccc(C2CCCCCC2)cc1,106%

row,SMILES,growth
1,COc1ccc(Nc2nc(N/N=C/c3ccc(O)cc3)nc(Nc3ccc([N+](=O)[O-])cc3)n2)cc1,110%
2,O=c1oc2ccc(-c3ccc(F)cc3F)cc2c(=O)n1-c1ccc(Cl)c(C(F)(F)F)c1,0.294% (active)
3,COc1ccc(/C=c2\sc3n(c2=O)NC2C(N=3)N(C)C(=O)N2C)cc1 (stereo not given),89.1%
4,COc1ccc(-c2cn3c(C(=O)Nc4ccccc4Cl)c(-c4ccccc4)c4c3n2CCCC4)cc1,93.2%
5,CN1C(=O)N(C)C2Nn3c(s/c(=C\c4ccc(Cl)cc4Cl)c3=O)=NC21 (stereo not given),47.1%
6,Cc1ccc(NC2=CC(=O)C(=O)c3ccccc32)c(C)c1,-59.5% (active)
7,CC1=NCC2NC(=O)NC(C)=C12 (stereo not given),95.2%
8,CCC(C)(C)C(=O)O[C@H]1C[C@@H](C)C=C2C=C[C@H](C)[C@H](CC[C@@H]3CC=CC(=O)O3)[C@H]21,72.5%
9,COC(=O)/C(=C\c1c(C)[nH]c2ccccc12)S(=O)(=O)c1ccccc1,53.8%
10,Oc1c(CN2CCN(c3ccccc3F)CC2)cc(Br)c2cccnc12,-42.5% (active)
11,O=C(Nc1ccc(I)cc1F)c1cc(Br)ccc1O,-19.2% (active)
12,Cn1nc(C(F)(F)F)c(-c2ccc(Cl)c(C(F)(F)F)c2)c1-c1ccc(OCc2ccc(Cl)cc2)cc1O,19.7%
13,COc1ccc(C2Nc3ncnc(N)c3N=C3c4ccccc4C(=O)C32)cc1 (stereo not given),117%
14,O=c1oc2ccc(I)cc2c(=O)n1-c1ccc(F)cc1F,0.781% (active)
15,Clc1ccc(COc2ccc(Nc3ncnc4onc(-c5ccccc5)c34)cc2)cc1,64.2%
16,COc1ccc(CCN2CCC(CN(C)Cc3cnn(-c4ccccc4)c3)CC2)cc1,-14.2% (active)
17,COc1cc(C#N)cc2[nH]c(=O)oc12,113%
18,COc1ccc2occ(C3=C(c4c[nH]c5ccccc45)C(=O)NC3=O)c2c1,37.9%
19,O=C(CSc1ncccc1C(=O)O)Nc1ccc(Oc2ccccc2)cc1,116%
20,O=c1c(-c2nc3ccccc3[nH]2)cc2ccccc2n1Cc1cn(Cc2ccc(F)cc2)nn1,17.2%

# From PubChem BioAssay (NCI)
